Reference: PubChem BioAssay (Tox21)
Records with an inconclusive call do not appear. Entries that show only a call come without a potency. Some structures have more than one record in an assay (separate samples or runs), and their calls can disagree. Calls of active or inactive are those of the source. Unless noted, calls come from the whole dose curve; as a rule, active = well fitted curve in the direction sought with a large enough effect in the repeat runs; inconclusive = weak or mixed curves; inactive = no such curve, though single readings can be large; an effect the other way counts as inactive or inconclusive.

Tests used:
[1] = biological target: Thyrotropin receptor (Homo sapiens) (UniProt P16473); test: qHTS assay to identify small molecule antagonists of the thyroid stimulating hormone receptor (TSHR) signaling pathway (AID 1259385; calls by dose curve; note: nearly all actives have a fitted effect of over 20% in size)
How it was run: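 TSHR-HEK293 cells (800/well) plated 18 h, then compounds with Ro20-1724 and TSH at 1.5 ng/mL final, 30 min at room temperature. cAMP quantified by HTRF (cAMP-d2/anti-cAMP-cryptate, 1 h); 15 concentrations in triplicate.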

[2] = qHTS assay to identify small molecule agonists of the estrogen receptor alpha (ER-alpha) signaling pathway in the presence of an antagonist - cell viability counter screen (AID 1259386);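 note: series mostly up to about 92 µM; cells exposed to compounds for 22 h at 37 °C before the viability read; nearly all actives have a fitted effect of over 30% in size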
How it was run: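 Viability counter screen using VM7Luc4E2 (full-length ER-alpha, four ERE-luciferase). The cells were treated with compounds alongside ICI-182,780 10.0nM for 22hr, and live-cell protease fluorescence was quantified with CellTiter-Fluor.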

[3] = qHTS assay to identify small molecule antagonists of the progesterone receptor (PR) signaling pathway - cell viability counter screen (AID 1346798); note: series mostly up to about 92 µM; nearly all actives have a fitted effect of over 50% in size
How it was run: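 CellTiter-Glo luminescence; PR-UAS-bla HEK293T, 3,000 cells/well; compound + R5020, 16 hr, 37C/5% CO2; 30 min RT before read.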

[4] = qHTS assay to identify small molecule agonists of the progesterone receptor (PR) signaling pathway - cell viability counter screen (AID 1346799; calls by dose curve; note: nearly all actives have a fitted effect of over 45% in size)
How it was run: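 In parallel with the beta-lactamase readout, cytotoxicity toward PR-UAS-bla HEK293T cells was measured by CellTiter-Glo luminescence following 16 hr compound incubation in 2% charcoal-stripped FBS medium.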

[5] = qHTS assay to identify small molecule antagonists of the TGF-beta/Smad signaling pathway - cell viability counter screen (AID 1346824); note: nearly all actives have a fitted effect of over 50% in size
How it was run: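 SBE-bla HEK 293T cells, incubated overnight, then compound plus 0.25 ng/mL TGF-beta1 (stock added) for 5 hr at 37 C. Viability was read in the same wells by CellTiter-Glo luminescence after 30 min at room temperature.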

[6] = qHTS assay to identify small molecule agonists of the TGF-beta/Smad signaling pathway (AID 1346859; active = well fitted activation curve with a large enough effect in the signal ratio in the repeat runs, not every such curve was filed as active; the % refers to the signal ratio; note: series mostly up to about 77 µM)
How it was run: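 After overnight seeding, SBE-bla HEK 293T cells are dosed with compounds in DMSO and kept 5 hr at 37 C, 5% CO2. LiveBLAzer-type FRET substrate is then applied for 2 hr at room temperature.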

[7] = Human pregnane X receptor (PXR) small molecule agonists, qHTS cell viability counter screen (AID 1346977); note: nearly all actives have a fitted effect of over 50% in size
How it was run: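 Viability counter screen: CellTiter-Fluor signal in PXR-Luc HepG2 cells, 24hr compound exposure, 37C, 5% CO2.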

[8] = Caspase-3/7 induction in CHO-K1 cells by small molecules, qHTS cell viability counter screen (AID 1346979); note: nearly all actives have a fitted effect of over 35% in size
How it was run: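 Viability readout by fluorescence (CellTiter-Fluor) on wild-type CHO-K1 cells exposed for 16hr at 37C and 5% CO2 to compounds delivered in DMSO; reagent incubated 1hr before reading.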

[9] = Caspase-3/7 induction in CHO-K1 cells by small molecules, qHTS assay (AID 1346980); note: nearly all actives have a fitted effect of over 15% in size
How it was run: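 Wild-type CHO-K1 cells exposed to compounds for 17hr at 37 C, 5% CO2. Caspase-3/7 activity then measured by Caspase-Glo 3/7 luminescence after 30min at room temperature.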

[10] = Caspase-3/7 induction in HepG2 cells by small molecules, qHTS cell viability counter screen (AID 1346981); note: series mostly up to about 92 µM; nearly all actives have a fitted effect of over 30% in size
How it was run: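 Viability determined by CellTiter-Fluor fluorescence in HepG2 wells also used for the luminescent Caspase-Glo 3/7 read. Compounds were present for 16 hr at 37 C, 5% CO2 before reagent addition.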

[11] = biological target: Nuclear receptor subfamily 1 group I member 2 (Homo sapiens) (UniProt O75469); test: Human pregnane X receptor (PXR) small molecule agonists, qHTS assay (AID 1346982); note: nearly all actives have a fitted effect of over 35% in size; note: potency is the fitted concentration of half-maximal effect
How it was run: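 Compound-induced hPXR transactivation of a CYP3A4 luciferase reporter was scored in HepG2 PXR-Luc cells over 24 hr at 37 C, 5% CO2, by luminescence.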

[12] = biological target: Progesterone receptor (Homo sapiens) (UniProt P06401); test: qHTS assay to identify small molecule agonists of the progesterone receptor (PR) signaling pathway (AID 1346784; calls by dose curve; note: nearly all actives have a fitted effect of over 30% in size)
How it was run: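 Fluorescence from LiveBLAzer B/G FRET substrate cleavage (2 hr, RT) reported PR activation in PR-UAS-bla HEK 293T cells treated 16 hr at 37C/5% CO2 with compounds; medium contained 2% charcoal-stripped FBS.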

[13] = biological target: Progesterone receptor (Homo sapiens) (UniProt P06401); test: qHTS assay to identify small molecule antagonists of the progesterone receptor (PR) signaling pathway (AID 1346795; active = well fitted inhibition curve with a large enough effect in the signal ratio in the repeat runs, not every such curve was filed as active; the % refers to the signal ratio)
How it was run: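 Fluorescence intensity measured 2 hr after adding beta-lactamase FRET substrate to PR-UAS-bla HEK293T cells that had been co-treated 16 hr with compound and 1 nM R5020 (final concentration) in 2% charcoal-stripped FBS.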

[14] = qHTS assay to identify small molecule agonists of the TGF-beta/Smad signaling pathway - cell viability counter screen (AID 1346829); note: top concentration of the series differs between compounds; nearly all actives have a fitted effect of over 45% in size
How it was run: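 SBE-bla HEK 293T cells plated overnight, compound exposure 5 hr at 37 C. Viability read in the same wells by CellTiter-Glo luminescence after 30 min at room temperature, following the beta-lactamase read.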

[15] = Caspase-3/7 induction in HepG2 cells by small molecules, qHTS assay (AID 1346978); note: nearly all actives have a fitted effect of over 15% in size
How it was run: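 Wild-type HepG2 cells, 2,000/well, settled 5 hr at 37 C and 5% CO2, then compound-treated for 17 hr; caspase-3/7 activity read by luminescent Caspase-Glo 3/7 after 30 min at room temperature.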

[16] = biological target: Thyrotropin-releasing hormone receptor (Homo sapiens) (UniProt P34981); test: qHTS assay to identify small molecule antagonists of the thyrotropin-releasing hormone receptor (TRHR) signaling pathway (AID 1346877; active = well fitted inhibition curve with a large enough effect in the repeat runs, not every such curve was filed as active; note: series mostly up to about 51 µM)
How it was run: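 Following an 18 h incubation at 37 °C and a 2 h calcium dye load, TRHR-HEK293 cells were exposed to compound (5 min, room temperature) and challenged with TRH, 1 nM final.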

[17] = biological target: Thyrotropin-releasing hormone receptor (Homo sapiens) (UniProt P34981); test: qHTS assay to identify small molecule agonists of the thyrotropin-releasing hormone receptor (TRHR) signaling pathway (AID 1346891; calls by dose curve;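 note: HEK293 cells expressing TRHR with calcium dye readout; series mostly up to about 58 µM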)
How it was run: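 Compounds were tested as agonists at 15 concentrations, in triplicate, on TRHR-Hek293 cells; calcium-sensitive dye fluorescence was recorded for 3 min following addition.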

[18] = biological target: Nuclear receptor subfamily 1 group I member 2 (Rattus norvegicus) (UniProt Q9R1A7); test: Rat pregnane X receptor (rPXR) activation by small molecules, qHTS assay (AID 1346983); conditions: rPXR luciferase reporter cells, One-Glo luminescence, 24 h; stronger effect = higher value; note: nearly all actives have a fitted effect of over 20% in size
How it was run: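 Cell-based rPXR activation assay: rPXR cells, 2,000 per well, rested 5hr at 37 C, then exposed to compounds in DMSO for 24 hr at 37 C. Luciferase activity read by One-Glo luminescence after 30 min at room temperature.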

[19] = biological target: Nuclear receptor subfamily 1 group I member 2 (Homo sapiens) (UniProt O75469); test: CYP3A4 induction through human pregnane X receptor (PXR) by small molecules, qHTS assay (AID 1346984); note: nearly all actives have a fitted effect of over 40% in size
How it was run: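 Readings come from a luciferase reporter: DPX-2 cells, which are HepG2 cotransfected with PXR and a CYP3A4-promoter construct, were exposed to test compounds for 24 h at 37C before One-Glo detection.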

[20] = biological target: Nuclear receptor subfamily 1 group I member 2 (Homo sapiens) (UniProt O75469); test: Human pregnane X receptor (PXR) activation by small molecules, qHTS assay (AID 1346985); note: nearly all actives have a fitted effect of over 40% in size
How it was run: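 DPX-2 cells (HepG2 co-transfected with a PXR response element and a CYP3A4-promoter luciferase construct) were seeded at 2,000 per well, rested 5 hr at 37C, then exposed to DMSO-dissolved compounds for 24 hr. Activation was read as luciferase luminescence.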

Sequence of Nuclear receptor subfamily 1 group I member 2 (Homo sapiens) (O75469 whole entry, looked up): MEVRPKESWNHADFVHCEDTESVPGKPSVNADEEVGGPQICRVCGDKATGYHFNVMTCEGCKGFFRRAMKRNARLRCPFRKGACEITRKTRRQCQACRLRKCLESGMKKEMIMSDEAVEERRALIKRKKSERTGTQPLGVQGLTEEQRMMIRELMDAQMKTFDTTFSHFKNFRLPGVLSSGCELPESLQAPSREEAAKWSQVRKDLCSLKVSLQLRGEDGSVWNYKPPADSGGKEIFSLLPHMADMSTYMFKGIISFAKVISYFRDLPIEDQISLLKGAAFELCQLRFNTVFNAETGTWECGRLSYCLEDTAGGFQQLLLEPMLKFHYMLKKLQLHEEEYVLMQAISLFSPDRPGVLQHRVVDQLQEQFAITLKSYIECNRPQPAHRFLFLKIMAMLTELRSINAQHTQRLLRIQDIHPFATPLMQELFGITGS
Sequence of Thyrotropin receptor (Homo sapiens) (P16473 whole entry, looked up): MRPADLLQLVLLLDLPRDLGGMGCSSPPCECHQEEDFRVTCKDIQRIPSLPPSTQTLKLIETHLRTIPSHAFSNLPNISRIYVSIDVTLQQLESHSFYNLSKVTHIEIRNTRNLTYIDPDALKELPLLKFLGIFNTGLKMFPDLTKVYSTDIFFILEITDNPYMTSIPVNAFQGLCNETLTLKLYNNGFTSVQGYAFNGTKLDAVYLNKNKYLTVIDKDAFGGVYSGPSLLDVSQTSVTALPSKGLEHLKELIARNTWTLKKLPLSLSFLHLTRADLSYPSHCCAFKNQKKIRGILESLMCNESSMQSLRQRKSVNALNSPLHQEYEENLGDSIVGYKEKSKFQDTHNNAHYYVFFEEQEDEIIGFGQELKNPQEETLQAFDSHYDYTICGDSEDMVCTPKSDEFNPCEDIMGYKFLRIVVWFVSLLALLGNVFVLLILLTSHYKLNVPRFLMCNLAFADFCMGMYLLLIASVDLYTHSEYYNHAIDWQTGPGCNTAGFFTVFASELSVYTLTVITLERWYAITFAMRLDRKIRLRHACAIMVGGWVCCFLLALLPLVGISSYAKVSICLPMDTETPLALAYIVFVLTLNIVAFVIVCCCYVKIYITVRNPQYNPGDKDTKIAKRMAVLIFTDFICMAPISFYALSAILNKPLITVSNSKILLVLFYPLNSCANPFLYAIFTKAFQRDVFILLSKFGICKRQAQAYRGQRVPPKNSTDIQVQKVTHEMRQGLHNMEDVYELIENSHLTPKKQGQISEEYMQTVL
Sequence of Progesterone receptor (Homo sapiens) (P06401 whole entry, looked up): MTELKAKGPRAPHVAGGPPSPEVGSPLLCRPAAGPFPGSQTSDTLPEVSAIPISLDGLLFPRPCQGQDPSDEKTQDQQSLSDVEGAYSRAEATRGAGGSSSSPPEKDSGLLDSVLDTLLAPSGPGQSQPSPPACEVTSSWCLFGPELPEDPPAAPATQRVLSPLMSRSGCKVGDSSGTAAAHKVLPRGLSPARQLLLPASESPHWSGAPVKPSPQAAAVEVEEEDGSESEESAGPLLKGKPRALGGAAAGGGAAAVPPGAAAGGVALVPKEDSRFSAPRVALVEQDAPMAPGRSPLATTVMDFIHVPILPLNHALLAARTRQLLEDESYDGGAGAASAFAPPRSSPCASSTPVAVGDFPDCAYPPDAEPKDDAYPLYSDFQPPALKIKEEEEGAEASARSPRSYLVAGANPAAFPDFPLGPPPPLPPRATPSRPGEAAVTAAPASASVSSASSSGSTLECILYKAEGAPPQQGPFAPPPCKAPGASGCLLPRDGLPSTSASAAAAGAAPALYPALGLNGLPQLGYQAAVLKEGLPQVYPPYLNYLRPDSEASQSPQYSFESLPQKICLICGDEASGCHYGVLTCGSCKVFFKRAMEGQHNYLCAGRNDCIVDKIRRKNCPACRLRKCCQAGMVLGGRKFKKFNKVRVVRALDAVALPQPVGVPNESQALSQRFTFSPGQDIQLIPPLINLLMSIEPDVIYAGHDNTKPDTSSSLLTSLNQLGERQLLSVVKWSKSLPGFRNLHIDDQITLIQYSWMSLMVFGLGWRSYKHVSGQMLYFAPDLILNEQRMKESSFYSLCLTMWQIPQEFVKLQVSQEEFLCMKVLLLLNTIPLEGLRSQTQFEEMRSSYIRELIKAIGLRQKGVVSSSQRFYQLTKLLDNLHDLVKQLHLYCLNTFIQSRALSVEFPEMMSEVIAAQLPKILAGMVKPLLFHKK
Sequence of Thyrotropin-releasing hormone receptor (Homo sapiens) (P34981 whole entry, looked up): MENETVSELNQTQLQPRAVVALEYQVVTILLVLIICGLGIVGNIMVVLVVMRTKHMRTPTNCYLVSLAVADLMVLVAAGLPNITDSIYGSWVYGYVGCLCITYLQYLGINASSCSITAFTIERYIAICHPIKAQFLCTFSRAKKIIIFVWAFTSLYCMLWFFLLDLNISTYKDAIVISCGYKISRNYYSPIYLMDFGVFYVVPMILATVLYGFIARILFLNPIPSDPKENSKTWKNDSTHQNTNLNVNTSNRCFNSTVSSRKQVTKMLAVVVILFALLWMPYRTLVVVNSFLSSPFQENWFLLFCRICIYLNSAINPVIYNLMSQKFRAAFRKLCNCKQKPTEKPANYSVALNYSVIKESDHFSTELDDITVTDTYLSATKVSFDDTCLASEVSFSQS
Sequence of Nuclear receptor subfamily 1 group I member 2 (Rattus norvegicus) (Q9R1A7 whole entry, looked up): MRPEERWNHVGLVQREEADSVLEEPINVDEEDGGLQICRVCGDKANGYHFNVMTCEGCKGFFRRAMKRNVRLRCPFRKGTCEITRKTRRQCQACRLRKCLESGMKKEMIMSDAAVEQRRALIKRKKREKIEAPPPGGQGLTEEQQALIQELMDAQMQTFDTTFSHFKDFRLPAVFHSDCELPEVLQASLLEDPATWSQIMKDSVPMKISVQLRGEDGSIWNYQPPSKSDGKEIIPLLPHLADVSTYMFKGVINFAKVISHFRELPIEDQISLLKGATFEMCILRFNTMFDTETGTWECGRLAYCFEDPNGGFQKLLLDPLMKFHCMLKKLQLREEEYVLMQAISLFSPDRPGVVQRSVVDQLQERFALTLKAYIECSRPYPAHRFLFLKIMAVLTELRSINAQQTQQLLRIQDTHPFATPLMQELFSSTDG

Row | SMILES | outcome [1] | Potency [2] | outcome [3] | outcome [4] | outcome [5] | outcome [6] | Potency [7] | Potency [8] | outcome [9] | Potency [10] | Potency [11] | Potency [12] | Potency [13] | outcome [14] | Potency [15] | outcome [16] | outcome [17] | max activation [18] | Potency [19] | outcome [20]
1 | CC(C)c1cccc(C(C)C)c1 | inactive | inactive | inactive | inactive | inactive | inactive | inactive | inactive | inactive | inactive | inactive |  |  |  |  |  |  |  |  | 
2 | CNC(=S)N(C)C |  | inactive |  | inactive |  |  | inactive | inactive | inactive | inactive | 61.7 µM (active) and inactive | inactive | inactive | inactive |  |  |  |  |  | 
3 | O=C(OCC1CCC2OC2C1)C1CCC2OC2C1 (stereo not drawn) | inactive |  | inactive | inactive |  | inactive | inactive | inactive | inactive | inactive | inactive | inactive | inactive |  | inactive |  |  |  |  | 
4 | C=CC[N+](C)(C)CC=C | inactive | inactive |  | inactive |  |  | inactive | inactive | inactive | inactive | 54.9 µM (active) and inactive | inactive | inactive |  |  | inactive | inactive |  |  | 
5 | CCCCCC(=O)O | inactive | inactive |  | inactive |  |  | inactive | inactive | inactive | inactive | inactive | inactive | inactive | inactive |  | inactive | inactive |  |  | 
6 | CCCCCCCC=O |  | inactive |  | inactive | inactive |  | inactive | inactive | inactive | inactive | inactive | inactive | inactive |  |  | inactive | inactive |  |  | 
7 | C[C@]12CC[C@@H]3c4ccc(O)cc4CC[C@H]3[C@@H]1C[C@@H](O)[C@@H]2O | inactive | inactive | inactive | inactive | inactive | inactive | inactive | inactive | inactive | inactive | inactive | inactive |  | inactive |  |  |  | -0.315% (inactive) | inactive | inactive
8 | CC(C)(C#N)c1cc(Cn2cncn2)cc(C(C)(C)C#N)c1 |  | inactive | inactive | inactive | inactive | inactive | inactive | inactive | inactive | inactive |  | inactive | inactive |  | inactive |  |  | 0.273% (inactive) |  | 
9 | Brc1ccc(Br)c(Br)c1 | inactive | inactive |  | inactive |  |  | inactive | inactive | inactive | inactive | inactive | inactive | inactive |  | inactive |  |  |  |  | 
10 | COc1ccc(OC)cc1 | inactive | inactive |  | inactive |  | inactive | inactive | inactive | inactive | inactive | inactive | inactive | inactive | inactive | inactive | inactive | inactive |  |  | 
11 | CC(C)OP(=O)(CP(=O)(OC(C)C)OC(C)C)OC(C)C |  | inactive |  | inactive | inactive | inactive | inactive | inactive | inactive | inactive | 27.3 µM (active) and inactive | inactive | inactive |  |  | inactive | inactive |  |  | 
